Consider 37 molecules from ChEMBL document CHEMBL3433997, “St. Jude Leishmania screening dataset” (2016).

Common to all, as to format: functional
Experiment [1] has as its target Solute carrier family 2, facilitated glucose transporter member 1 (Homo sapiens) (UniProt P11166). Nature of the experiment: ST_JUDE_LEISH: Cytotoxicity at 2uM final concentration against transgenic Leishmania Mexicana promastigotes LmGLUT1 that are glucose transport deficient and complemented with the human glucose transporter GLUT1. Activity is measured by DNA content using SYBR green in vitro.

For experiment [2], the target named is Hexose transporter 1 (Plasmodium falciparum) (UniProt O97467). Description: ST_JUDE_LEISH: Cytotoxicity at 2uM final concentration against transgenic Leishmania Mexicana promastigotes LmPfHT that are glucose transport deficient and complemented with the Plasmodium falciparum hexose transporter. Activity is measured by DNA content using SYBR green in vitro.

In experiment [3] the target is Glucose transporter (Leishmania mexicana) (UniProt O61059). Nature of the experiment: ST_JUDE_LEISH: Cytotoxicity at 2uM final concentration against transgenic Leishmania Mexicana promastigotes LmGT2 that are glucose transport deficient and complemented with the L. Mexicana glucose transporter 2. Activity is measured by DNA content using SYBR green in vitro.

Chain of Solute carrier family 2, facilitated glucose transporter member 1 (Homo sapiens) (P11166 whole entry): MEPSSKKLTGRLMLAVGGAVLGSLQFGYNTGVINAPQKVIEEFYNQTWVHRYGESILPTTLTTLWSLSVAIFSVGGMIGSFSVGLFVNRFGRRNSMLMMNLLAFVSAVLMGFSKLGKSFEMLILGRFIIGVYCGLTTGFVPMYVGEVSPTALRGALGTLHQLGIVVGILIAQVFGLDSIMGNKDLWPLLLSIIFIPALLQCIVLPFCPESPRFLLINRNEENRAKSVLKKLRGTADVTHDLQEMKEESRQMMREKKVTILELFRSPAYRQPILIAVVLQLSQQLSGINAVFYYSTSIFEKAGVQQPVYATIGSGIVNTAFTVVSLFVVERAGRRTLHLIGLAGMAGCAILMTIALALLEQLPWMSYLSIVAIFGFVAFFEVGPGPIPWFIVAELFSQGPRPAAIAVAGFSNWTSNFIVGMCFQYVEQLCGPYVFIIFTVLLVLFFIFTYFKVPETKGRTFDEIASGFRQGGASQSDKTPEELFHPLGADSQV

By inhibition is commonly meant the change of the read-out against control, counted positive when it falls. `CCN(CC)CCCN(C(=O)Nc1cc(F)cc(F)c1)c1nc(-c2ccc(F)cc2)cs1`: the inhibition in experiment [1] was 1.8%; in experiment [2] it was -0.11%; in experiment [3] it was 1.69%.
The like results for `OC(COc1ccccc1-c1nc2ccccc2o1)CN1CCCN(CCc2ccccc2)CC1` (stereo unspecified) were, in that order, -0.28%, -1.19% and -0.36%.
The like results for `C=C(C)CSc1nc2c(c(=O)n1Cc1ccco1)C1(CCCCC1)Cc1ccccc1-2` were, in that order, 3.67%, 3.16% and 4.72%.
The matching figures for `O=C(c1ccc(Cl)cc1)C1CCCN(C2CCN(CCc3ccccc3)CC2)C1` (stereo unspecified): 12.5%, 17.3% and 13.8%.
For `CN(C)CCOc1ccc2c(c1)OC(C)(C)C=C2c1cccc2ccccc12`, the inhibition came to 4.01% in experiment [1], 3.57% in experiment [2] and 3.75% in experiment [3].
The like results for `NC1=NC(c2ccccc2)(c2ccccc2)C(=O)N1Cc1ccc(-c2ccncc2)cc1` were, in that order, 8.4%, 6.36% and 6.42%.
The matching figures for `COc1ccc(O)cc1Cc1cnc2nc(N)nc(N)c2c1C`: -0.06%, 1.16% and 0.83%.
The matching figures for `O=C(Nc1ccc(Cl)c(Cl)c1)N1CCc2cc3nccc(N4CCN5CCC[C@H]5C4)c3cc21`: 3.24%, 4.53% and 4.1%.
Consider `Oc1cccc(-c2nc(-c3cccc(I)c3)c(-c3ccc(-c4nc(-c5cccc(O)c5)[nH]c4-c4cccc(I)c4)cc3)[nH]2)c1`, for which the inhibition in experiment [1] is 4.52%; in experiment [2], 4.72%; in experiment [3], 4.57%.
The matching figures for `Cc1cccc2nc(-c3cccc(-c4cccc(NC(=O)C(C)CN5CCN(C)CC5)c4)c3)[nH]c12` (stereo unspecified): 1.94%, 1.44% and 5.8%.
The like results for `N#Cc1cccc(NC(=O)Nc2ccc(-c3csc(-c4nc5ccccc5[nH]4)c3)cc2)c1` were, in that order, 7.99%, 9.33% and 3.91%.
The like results for `CC(C)n1c(C(C)(C)C)cc2c3c(N)nc(N)nc3ccc21` were, in that order, 52.7%, 62.4% and 44.4%.
On to `CCCCCCCCNCc1c(O)ccc2ccccc12`, for which the inhibition in experiment [1] is 3.46%; in experiment [2] it was 3.25%; in experiment [3] it was 5.48%.
For the molecule `Cc1ccc(/C=C/C(=O)NCCCCCN2CCN(C(=O)Nc3ccc(Cl)c(C(F)(F)F)c3)CC2)cc1`, the inhibition in experiment [1] was 4.47%; in experiment [2] it was -0.2%; in experiment [3], 0.88%.
The like results for `CCc1cc2c(=O)c(-c3nc(C)cs3)c([C@H](N)Cc3ccc(O)cc3)oc2cc1O` were, in that order, 2.9%, 2.34% and 7.8%.
The like results for `COc1ccc2nccc(NC(=O)C3CCC(NCc4ccc5c(c4)NC(=O)CS5)CC3)c2c1` (stereo unspecified) were, in that order, 4.42%, 2.96% and 0.5%.
Turning to `N#Cc1ccc2c(c1)CCN(CCC1CCC(NC(=O)c3cc4ccc(Cl)cc4[nH]3)CC1)C2` (stereo unspecified), the values for the inhibition in experiment [1], in experiment [2] and in experiment [3] were 1.73%, -0.22% and -0.76%, respectively.
As to `O=C(/C=C/c1ccc(Cl)c(Cl)c1)NCCCCCN1CC[C@H](NC(=O)Nc2ccc(Oc3ccccc3)cc2)C1`, the figures for the inhibition in experiment [1], in experiment [2] and in experiment [3] were -0.32%, -1.24% and 1.17%, respectively.
On to `CN1CCN(c2ccnc3ccc(NC(=O)Cc4ccc(-c5ccncc5)c5ccccc45)cc23)CC1`, for which the results for the inhibition in experiment [1], in experiment [2] and in experiment [3] were -3.69%, 0.37% and -0.2%, respectively.
The like results for `Cc1cccc2nc(-c3cccc(-c4cccc(CNCc5cccc(N)c5)c4)c3)[nH]c12` were, in that order, 1.24%, 2.66% and 1.47%.
Regarding `CNC(=O)NC1=NC(C)(C)N(OCc2ccc(Cl)c(Cl)c2)C(NC(=O)NC)=N1`, the inhibition is 1.27% in experiment [1], 0.11% in experiment [2] and 0.39% in experiment [3].
The matching figures for `O=C(O)C[C@H](NC(=O)c1cc(-c2ccc3c(c2)OCO3)no1)C(=O)O.O=C(O)C[C@H](NC(=O)c1conc1-c1ccc2c(c1)OCO2)C(=O)O`: -1.58%, -1.07% and -2.23%.
For the molecule `Nc1nc(N)c(-c2ccccc2)c(=O)[nH]1`, the inhibition in experiment [1] amounted to 4.51%; in experiment [2], 3.54%; in experiment [3], 1.16%.
The like results for `c1ccc(CCNCc2ccc(-c3ccc(CNc4ccc5ncccc5c4)cc3)cc2)cc1` were, in that order, 9.9%, 1.61% and 2.13%.
The like results for `Cc1cc(N(C)CCN(C)C)nc(Nc2ccc(Br)cc2)n1` were, in that order, -0.17%, 3.61% and 2.53%.
Turning to `CCCN(C(=O)c1ccccc1C)c1nnc(-c2ccccc2C)s1`, the inhibition in experiment [1] is -1.25%; in experiment [2], 0.17%; in experiment [3] it was -3.1%.
The matching figures for `Nc1ncc(-c2ccc(F)cc2)c2ccc(-c3cccc(F)c3)cc12`: 5.19%, 5.19% and 2.72%.
The matching figures for `CN(C)c1ccc(-c2csc(C(=O)NCC3CCN(CC4CCCCC4)C3)c2)cc1` (stereo unspecified): 2.79%, 0.77% and 1.05%.
The matching figures for `C=CCC(C)n1ncc2c3c(N)nc(N)nc3ccc21` (stereo unspecified): 2.58%, -0.39% and -0.24%.
On to `Cc1ccc(NC(=O)c2cc(S(=O)(=O)NC(C)(C)C)ccc2C)nc1`, for which the inhibition in experiment [1] stood at 0.04%; in experiment [2] it was 0.34%; in experiment [3], 2.32%.
The matching figures for `Cc1ccc(NC(=O)c2ccc(NCCCN3CC(C)CC(C)C3)c([N+](=O)[O-])c2)cc1F` (stereo unspecified): 8.68%, 5.06% and 5.89%.
The like results for `Cc1ccc2[nH]c(/C=C/c3cccc4cc[nH]c34)nc2c1` were, in that order, 4.9%, 4.05% and 0.48%.
Take `Cc1cc(Nc2ccc(Cl)c(Cl)c2)n2nc(C)nc2n1`: the inhibition in experiment [1] is -1.71%; in experiment [2], -1.26%; in experiment [3] it was 0.04%.
Consider `CN(C(=O)/C=C/c1cc(C(F)(F)F)ccc1F)C1CCN(CCCCCNC(=O)/C=C/c2ccc(Cl)c(Cl)c2)C1` (stereo unspecified), for which the inhibition in experiment [1] is 0.02%; in experiment [2] it was 1.48%; in experiment [3], 1.37%.
The like results for `COc1cc(NC(=O)Nc2cccc3ccccc23)c(OC)cc1Cl` were, in that order, 5.02%, 5.78% and 3.81%.
Consider `Cc1nc2ccccc2c(O)c1-c1ccc(Cl)cc1`, for which the inhibition in experiment [1] was 1.42%; in experiment [2], -1.38%; in experiment [3] it was -1.04%.
Consider `COC(=O)c1cccc(CNCc2ccc(-c3ccc(-c4nc5cc(C(F)(F)F)ccc5[nH]4)cc3)cc2)c1`, for which the values for the inhibition in experiment [1], in experiment [2] and in experiment [3] were 3.94%, 1.94% and 2.35%, respectively.
